Compound activity (PubChem)
This is a sample that favours compounds with a hit; in the whole collection about 5.9% have one here.
KB-V1 MDR tox: qHTS assay for MDR1-selective chemotherapeutics: Primary screen using the drug-selected MDR subline cells KB-V1 | Potency, µM (highest dose often 46.1 µM), most hits filed as cytotoxic | AID 1347076, 2019 | KB-V1 MDR cells viability, CellTiter-Glo, 72 h | 400,000 compounds, 3.4% hits; further: on the % scale 0 is the no-effect control and ±100 the full control effect; nearly all actives have a fitted effect of over 60% in size
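Compound-treated KB-V1 multidrug-resistant cells, 72 h, 37 degrees C; viability by CellTiter-Glo. Fitted qHTS curves give the values.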
ATXN viability: Viability Counterscreen for Primary qHTS for Inhibitors of ATXN expression; S2 cells (HEK-293 line with an ATXN2-luciferase reporter) viability, CellTiter-Fluor protease fluorescence, 24 h; Potency, µM (top dose mostly 56.7 µM), actives largely listed as cytotoxic; 400,000 compounds, 0.49% hits; further: nearly all actives have a fitted effect of over 40% in size
HepG2 tox: qHTS for Inhibitors of TGF-b: Cytotox Counterscreen; HepG2 CAGA-GFP viability, ATP luminescence, 18 h; 410,000 compounds, 0.76% hits; Potency, µM (highest dose often 46.1 µM), inactives show at the top dose activity change, negative = cytotoxicity, most hits filed as cytotoxic
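HepG2 CAGA-GFP cells (1000/well, DMEM with 1% FBS) received compound, then TGF-beta at 500 pg/mL final, and were incubated 18 hours at 37 degrees C. Viability was read by CellTiter-Glo luminescence. Media-only wells were set as complete cell-killing and DMSO as no toxicity.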
ATXN2 expr inh: Primary qHTS for Inhibitors of ATXN expression. HEK-293 ATXN2-luciferase reporter, luminescence, 24 h. Potency, µM (doses to about 57 µM), for the others: at the top dose activity change, negative = inhibition, actives largely listed as inhibitors. 360,000 compounds, 0.72% hits. AID 1745845, 2022; further: on the % scale 0 is the no-effect control and ±100 the full control effect; nearly all actives have a fitted effect of over 55% in size
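qHTS (up to 57 uM final) was run with 24 h compound exposure of reporter cells at 37 °C. Each well was multiplexed: SteadyGlo luminescence measured ATXN2-luciferase expression after a fluorogenic Gly-Phe-AFC viability readout (25 uM final).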
TGFb SMAD3 inh: qHTS for Inhibitors of TGF-b | HepG2 CAGA-GFP TGF-b/SMAD3 reporter, GFP fluorescence, 18 h; TGF-beta stimulated, 500 pg/mL final | Potency, µM (highest dose often 46.1 µM), for inactives: at the highest dose activity, negative = inhibition, hits mostly inhibitors | 410,000 compounds, 1.2% hits; further: on the % scale 0 is the no-effect control and ±100 the full control effect; nearly all actives have a fitted effect of over 65% in size
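GFP signal (ex488/em500-530) from TGF-beta-stimulated HEPG2 CAGA-GFP cells, 500 pg/mL final, 18 h at 37 degrees C in DMEM plus 1% FBS, normalized to unstimulated and DMSO-stimulated controls.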
KB-3-1 cytotox: qHTS assay for MDR1-selective chemotherapeutics: Primary screen using the parental adenocarcinoma cell KB-3-1 | KB-3-1 viability, CellTiter-Glo ATP luminescence, 72 h | Potency, µM (highest dose often 46.1 µM), hits mostly cytotoxic | 400,000 compounds, 1.4% hits; further: on the % scale 0 is the no-effect control and ±100 the full control effect; nearly all actives have a fitted effect of over 60% in size
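Screening of KB-3-1 cells (DMEM, 10% FBS, phenol-red free) ran from lowest to highest compound concentration; after 72 h at 37 °C viability was read luminescently and curves fitted.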
* marks the source's active call; other numbers are inactive results; i = inactive; ? = inconclusive; . = no result shown. The call rests on the fitted dose curve; in most records, active means well fitted curve in the direction sought with a large enough effect; inconclusive means small, poorly fitted or top-dose-only effect, or another doubt; inactive means no such curve, though single readings can be large; an effect the other way counts as inactive or inconclusive. Potency means the concentration at half of the fitted maximal effect.

SMILES | KB-V1 MDR tox | ATXN viability | HepG2 tox | ATXN2 expr inh | TGFb SMAD3 inh | KB-3-1 cytotox
COc1nc(Cc2ccc(Cl)cc2)nc2ccccc12 | i | i | -11% | -22% | -24% | i
Cc1cc(C)n(-c2nc(NC(C)C)nc(NC(C)(C)C)n2)n1 | i | . | -15% | . | 3% | i
OC(C[n+]1cccc(Br)c1)c1ccccc1 (stereo not given) | ? | . | -3% | . | -4% | ?
CC1(C)CC(NC(=O)c2ccc(Cl)c(S(=O)(=O)N(Cc3ccccc3)c3ccccc3)c2)CC(C)(C)N1 | i | . | 18µM* | ? | ? | ?
Cc1cc(C)nc(N/N=C/C2=C(N3CCOCC3)C(=C/c3ccccc3)/CC2)n1 | 2.3µM* | i | -14% | -28% | ? | ?
COc1ccc(NC(=O)COc2cccc3c2CCN(Cc2cccnc2)C3=O)cc1 | i | i | -12% | 3% | -26% | i
Cn1cc(C(=O)c2ccc(Cl)cc2Cl)cc1C(=O)N/N=C(\N)COc1ccc(Cl)cc1Cl | ? | ? | -3% | ? | ? | 18µM*
COc1ccccc1CNc1nc(NCCOc2ccccc2)c2sccc2n1 | 21µM* | ? | -96% | ? | ? | ?
Cc1cccc(NC(=S)N/N=C2/CCCCc3ccccc32)c1 | 16µM* | i | 3% | 21% | -29% | ?
O=C(c1ccc(N2CCC(NCCCn3ncc4ccccc43)CC2)cc1)N1CCOCC1 | . | i | . | . | . | .
CN1/C(=C/c2cc[n+](C)c3ccccc23)C=Cc2ccccc21 | i | ? | -17% | 3.8µM* | ? | 6.5µM*
O=C(Nc1ccc(Cl)c(Cl)c1)Nc1nc(-c2ccccc2)cs1 | 6.5µM* | i | -41% | -14% | ? | 12µM*
O=C(CCC(=O)N1CC2CCCN2c2ccccc21)NCc1ccccc1 (stereo not given) | i | . | -2% | . | 15% | i
CCC(C)(C)NC(=O)C(c1ccccc1)N(Cc1cccnc1)C(=O)c1csnn1 (stereo not given) | 13µM* | ? | 1% | 3% | 14% | i
N#Cc1ccc(N2Cc3ccccc3C2=NC(=O)c2cccs2)cc1 | 18µM* | ? | 12% | 52% | -5% | i
COc1ccccc1N(C)S(=O)(=O)c1ccc(C(=O)Nc2ccc3nc(C)sc3c2)cc1 | 23µM* | ? | -22% | ? | ? | ?
O=C1CCCC2=C1C(c1[nH]ncc1Cl)N=C(Nc1nc3ccccc3o1)N2 (stereo not given) | . | . | . | 38% | . | .
COC(=O)c1c(-c2ccc(Cl)cc2)noc1N1CCN(c2cccc(C(F)(F)F)c2)CC1 | i | i | 2% | -4% | 0% | i
Cc1cccc2cc(CN(C(=O)c3ccc(C(F)(F)F)cc3)C3CC3)c(N3CCC(O)CC3)nc12 | . | i | . | . | . | .
O=C(NC1CCCC1)C(c1ccncc1)N(Cc1ccco1)C(=O)c1ccc(-c2ccccc2)[nH]1 (stereo not given) | 21µM* | i | -3% | -3% | ? | ?
CCOCCOC(=O)c1ccc2c(c1)N(Cc1ccccc1C#N)C(=O)c1ccccc1S2(=O)=O | i | i | -26% | -5% | -38% | i
Cc1cc(C)cc(C(=O)NC(=S)Nc2ccc3c(c2)OCCO3)c1 | 4.6µM* | i | -7% | 21% | 3% | i
CCOC(=O)c1c(C)[nH]c(C(=O)COC(=O)C2(C)CC2(Cl)Cl)c1C (stereo not given) | 13µM* | i | 5% | 30% | 1% | i
COc1ccc(-c2nc3c(=O)n(C)c(=O)nc-3n(C)n2)cc1 | 4.6µM* | . | 0.56µM* | . | 0.35µM* | 0.65µM*
Cc1noc(Cn2c(=O)c3cc4c(cc3n(CC(=O)Nc3ccc(C(C)C)cc3)c2=O)OCO4)n1 | i | i | -41% | -16% | 0% | i
SMILES | KB-V1 MDR tox | ATXN viability | HepG2 tox | ATXN2 expr inh | TGFb SMAD3 inh | KB-3-1 cytotox
Cc1cccc(CN2CC34C=CC(CC3S2(=O)=O)O4)c1 (stereo not given) | . | . | 3% | . | 2% | .
O=C(Cc1ccc(F)cc1)N1CCC(c2nc3c(nnn3Cc3ccc(F)cc3)c(=O)[nH]2)CC1 | . | . | -7% | . | ? | .
CCN(CC)CCNC(=O)c1cnn(-c2ncc3c(n2)-c2ccc(OC)cc2CC3)c1C | . | i | . | . | . | .
Cc1ccc(S(=O)(=O)c2cn(CC(=O)Nc3ccc(F)cc3)c3cc4c(cc3c2=O)OCO4)cc1 | i | i | 1% | 7% | -13% | i
CCCCn1c(NCc2ccccn2)nc2ccccc21 | 13µM* | i | 0% | 20% | 6% | i
Cc1nn(Cc2ccccc2Cl)c2sc(C(=O)OC3CCCC3=O)cc12 (stereo not given) | 6.5µM* | i | -13% | 11% | 18% | i
COCCn1c(SCC(=O)c2ccccc2)nc2cc(C(=O)NC3CCCC3)ccc2c1=O | i | i | -28% | 15% | -21% | i
NCCCCCc1nnc(SCc2ccc(F)cc2)o1 | i | i | -5% | -6% | 9% | i
CCOc1ccccc1-n1nnc(-c2nsc(NC(=O)c3ccc(C)cc3)n2)c1C | i | . | -42% | . | ? | ?
Cc1ccc(S(=O)(=O)N2CCC3(CC2)OCCN3S(=O)(=O)c2cccs2)cc1 | i | i | -16% | -13% | -1% | i
O=C(CCc1ccccc1)Nc1cc2c(cc1Cl)OCCO2 | 21µM* | i | 4% | 68% | -6% | i
Cn1cnc([N+](=O)[O-])c1S(=O)(=O)c1ccc(Cl)cc1 | i | ? | 18µM* | ? | 11µM* | i
CCC(C)c1ccc(NC(=S)NCc2cccnc2)cc1 (stereo not given) | 18µM* | i | 3% | 7% | -8% | ?
Cc1cc2c(cc1C)-n1nnnc1C(N1CCN(C(=O)OCc3ccccc3)CC1)C(=O)N2 (stereo not given) | 18µM* | . | . | . | . | ?
CCOc1cc(C(=S)N2CCOCC2)ccc1OS(=O)(=O)c1ccccc1 | 2.3µM* | ? | -5% | -12% | ? | i
c1ccc(-c2cn3c(n2)-c2ccccc2C3)cc1 | 10µM* | ? | -64% | 0% | -20% | ?
COc1cccc(-c2cn3nc(C)c(C)nc3n2)c1 | ? | i | -48% | -27% | 18% | ?
Cc1ccc(S(=O)(=O)N(C)CCCC(=O)Nc2cccc3ccccc23)cc1 | 12µM* | i | -39% | 7% | -17% | i
